# Measured values from ChEMBL document CHEMBL3433997, “St. Jude Leishmania screening dataset” (2016).
# How the values were obtained:
# Assay type in all cases: functional
# [1] = target: Solute carrier family 2, facilitated glucose transporter member 1 (Homo sapiens) (UniProt P11166); experiment: ST_JUDE_LEISH: Cytotoxicity at 2uM final concentration against transgenic Leishmania Mexicana promastigotes LmGLUT1 that are glucose transport deficient and complemented with the human glucose transporter GLUT1. Activity is measured by DNA content using SYBR green in vitro
# [2] = target: Hexose transporter 1 (Plasmodium falciparum) (UniProt O97467); experiment: ST_JUDE_LEISH: Cytotoxicity at 2uM final concentration against transgenic Leishmania Mexicana promastigotes LmPfHT that are glucose transport deficient and complemented with the Plasmodium falciparum hexose transporter. Activity is measured by DNA content using SYBR green in vitro
# [3] = target: Glucose transporter (Leishmania mexicana) (UniProt O61059); experiment: ST_JUDE_LEISH: Cytotoxicity at 2uM final concentration against transgenic Leishmania Mexicana promastigotes LmGT2 that are glucose transport deficient and complemented with the L. Mexicana glucose transporter 2. Activity is measured by DNA content using SYBR green in vitro
# Sequence of Solute carrier family 2, facilitated glucose transporter member 1 (Homo sapiens) (P11166 whole entry): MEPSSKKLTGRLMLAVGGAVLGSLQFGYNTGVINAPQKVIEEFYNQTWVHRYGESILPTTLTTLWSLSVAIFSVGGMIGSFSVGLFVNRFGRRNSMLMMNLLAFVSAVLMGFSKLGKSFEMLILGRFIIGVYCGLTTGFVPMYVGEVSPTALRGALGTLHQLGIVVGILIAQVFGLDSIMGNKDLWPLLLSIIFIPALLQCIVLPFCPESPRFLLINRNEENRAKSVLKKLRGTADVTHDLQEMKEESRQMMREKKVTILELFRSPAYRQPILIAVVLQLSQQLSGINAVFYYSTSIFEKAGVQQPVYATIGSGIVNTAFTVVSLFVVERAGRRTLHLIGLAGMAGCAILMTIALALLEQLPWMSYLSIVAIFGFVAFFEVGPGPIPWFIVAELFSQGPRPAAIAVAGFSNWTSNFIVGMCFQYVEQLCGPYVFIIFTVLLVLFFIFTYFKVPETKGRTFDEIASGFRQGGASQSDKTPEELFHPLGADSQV
Compound,inhibition [1] [%],inhibition [2] [%],inhibition [3] [%]
CCCCc1cc(NCC)nc(Nc2ccc(OC)cc2)n1,20.3,10.1,5.43
Cc1ccc(NC(=O)NC2CCN(c3ccnc4cc(Cl)ccc34)C2)cc1 (configuration not stated),0.94,4.46,2.34
Cc1noc(C)c1-c1cccc(CNCc2cccc(-c3ccc(-c4nc5cccc(C)c5[nH]4)s3)c2)c1,2.85,2.47,2.66
CCc1c(CCNCCCCCCNC(C)Cc2ccc3c(c2CC)OCO3)ccc(OC)c1OC (configuration not stated),4.49,3.47,1.99
CN(CCCNCc1ccc2ccccc2c1)CCCNCc1ccc2ccccc2c1,12.4,13.7,3.29
Cc1ccc(CN2CCN(CC(O)COc3ccc4c(c3)CCC4)CC2)cc1 (configuration not stated),-0.73,0.88,-0.29
Cc1ccccc1Cn1ccc2c3c(N)nc(N)nc3ccc21,92.7,87.7,81.9
CCOc1cc(C(=O)NC2CC(C)(C)NC(C)(C)C2)ccc1-c1nc2cc(Cl)ccc2[nH]1,1.25,1.71,1.1
Nc1ccc2nc(C=Cc3ccccc3)[nH]c2c1,1.45,0.85,3.06
O=C(Nc1ccc(OC(F)(F)F)cc1)NC1CCN(c2ccnc3ccccc23)CC1,6.11,5.45,-1.28
O=C(NCCN1CCCC1)c1cccc(-c2ccc(-c3nc4ccccc4[nH]3)cc2)c1,3.79,5.32,4.26
CC(C)CN(Cc1c(O)ccc2[nH]c(-c3ccc(F)cc3F)nc12)CC(C)C,11.1,10.8,5.69
COc1ccc2nccc([C@@H](O)CN3CCC(NC(=O)C(c4cc5ccccc5o4)N4CCN(c5ccc(F)cc5)CC4)CC3)c2c1 (some centres not stated),2.59,1.79,0.13
COc1ccccc1C1CC(c2ccc(Br)cc2)=NN1C(=O)c1ccccc1 (configuration not stated),2.83,2.02,0.92
Cc1ccc2[nH]c(-c3ccc(C=CC(=O)NC4CCN(Cc5ccccc5)CC4)cc3)nc2c1,2.64,3.29,5.84
Cc1ccc(CON2C(=N)N=C(N)NC2(C)C)cc1C,4.78,3.55,3.93
CS(=O)(=O)c1ccc(CNCc2ccc(-c3cccc(-c4nc5cc(C(F)(F)F)ccc5[nH]4)c3)cc2)cc1,3.2,3.79,1.5

Compound,inhibition [1] [%],inhibition [2] [%],inhibition [3] [%]
COc1ccc(CNC2CCN(C)CC2)cc1-c1ccc(S(=O)(=O)NCCc2ccccn2)c(C)c1,4.11,1.98,1.53
CC(C)Cn1cc(C2CCN(CCN3CCC(CNC(=O)c4ccc(NC(=O)c5ccc(Cl)cc5)cc4)CC3)CC2)c2ccccc21,7.85,7.36,4.99
O=C(Nc1ccc2oc(-c3ccc(Br)cc3)nc2c1)c1ccc([N+](=O)[O-])o1,10.3,6.94,6.73
COc1cc(Nc2ccnc3cc(-c4ccncc4)ccc23)cc(OC)c1OC,11.4,20.7,9.21
COc1ccc2nccc([C@@H](O)CN3CCC(NC(=O)C(c4cc5ccccc5o4)N4CCN(Cc5ccccc5)CC4)CC3)c2c1 (some centres not stated),3.8,1.35,0.77
Cc1ccc2c(Cl)c(C(=O)N3CC(C)OC(C)C3)sc2c1 (configuration not stated),0.22,1.09,3.43
Cc1cnc2cc3c(cc2c1N1CCN(C)CC1)NCC3,-0.55,-0.98,-1.24
COc1cc2cc(C(=O)Nc3ccccc3)c(N)nc2cc1OC,0.36,1.61,0.18
CCCOc1ccc(NC(=O)c2cccs2)cc1Cl,10,8.57,9.7
CN(CCC1CCN(C(=O)/C=C/c2ccc(Cl)c(Cl)c2)CC1)C1CCC(c2c[nH]c3ccccc23)CC1 (configuration not stated),7,8.06,3.97
CCOc1ccc(-c2nonc2NC(=O)CC(C)C)cc1OCC,-0.61,-0.84,-1.25
Cc1cccc2nc(-c3cccc(-c4ccc(NC(=O)C(C)C(=O)NC(C)C)cc4)c3)[nH]c12 (configuration not stated),0.75,2.05,2.38
CC(CO)(CO)NCc1cc2c3ccccc3c(CNC(C)(CO)CO)cc2c2ccccc12,5.4,2.65,2.67
COc1ccc2nccc(N(C)CC3(O)CCN(CCc4ccc5c(c4)NC(=O)CS5)CC3)c2n1,6.99,6.89,6.32
Cc1ccc(S(=O)(=O)c2nc(S(=O)(=O)c3ccccc3)sc2NCC2CCCO2)cc1 (configuration not stated),11.8,11.1,9.48
Cc1cccc2nc(-c3ccc(-c4ccc(CN5CCCC(O)C5)cc4)cc3)[nH]c12 (configuration not stated),25.8,30.8,19.8
O=c1cc(NCCC2CC=CCN2Cc2ccc(Cl)c(Cl)c2)[nH]c2ccccc12 (configuration not stated),1,0.33,-0.25
